# Results: article PMC11062922 (Nature Chemical Biology, 2023)
# Like-named read-outs stand apart in the source and are kept apart here.
# Tests used:
# AURKB = conditions: read-out: apparent Kd, n = 1
# CDKL5 = conditions: read-out: apparent Kd, n = 1
# [1] = compound concentrations:100 nM and 1000 nM (sheet 'Lestaurtinib' of Supplementary Table 1),run:Lestaurtinib_02438_R3,Plate:MR008
# [2] = compound concentrations:100 nM and 1000 nM (sheet 'Lestaurtinib' of Supplementary Table 1),run:Lestaurtinib_02443_R2,Plate:MR009
# [3] = compound concentrations:100 nM and 1000 nM (sheet 'Lestaurtinib' of Supplementary Table 1),run:Lestaurtinib_02473_R1,Plate:MR010
# [4] = compound concentrations:100 nM and 1000 nM (sheet 'Lestaurtinib' of Supplementary Table 1),run:Lestaurtinib_02487_R1,Plate:MR012
# [5] = compound concentrations:100 nM and 1000 nM (sheet 'Lestaurtinib' of Supplementary Table 1),run:Lestaurtinib_02487_R2,Plate:MR012
# [6] = compound concentrations:100 nM and 1000 nM (sheet 'Lestaurtinib' of Supplementary Table 1),run:Lestaurtinib_02566_R1,Plate:MR014
# [7] = compound concentrations:100 nM and 1000 nM (sheet 'Lestaurtinib' of Supplementary Table 1),run:Lestaurtinib_02572_R1,Plate:MR015
substance,measurement,setting,value
Lestaurtinib,potency estimated from few doses,AURKB; [1],161 nM
same,potency estimated from few doses,"AURKB; compound concentrations:100 nM and 1000 nM (sheet 'Lestaurtinib' of Supplementary Table 1),run:Lestaurtinib_02443_R1,Plate:MR009",193 nM
same,potency estimated from few doses,AURKB; [2],260 nM
same,potency estimated from few doses,AURKB; [3],144 nM
same,potency estimated from few doses,AURKB; [4],224 nM
same,potency estimated from few doses,AURKB; [5],219 nM
same,potency estimated from few doses,"AURKB; compound concentrations:100 nM and 1000 nM (sheet 'Lestaurtinib' of Supplementary Table 1),run:Lestaurtinib_02496_R2,Plate:MR013",115 nM
same,potency estimated from few doses,AURKB; [6],273 nM
same,potency estimated from few doses,"AURKB; compound concentrations:100 nM and 1000 nM (sheet 'Lestaurtinib' of Supplementary Table 1),run:Lestaurtinib_02566_R2,Plate:MR014",297 nM
same,potency estimated from few doses,AURKB; [7],271 nM
same,potency estimated from few doses,"AURKB; compound concentrations:100 nM and 1000 nM (sheet 'Lestaurtinib' of Supplementary Table 1),run:Lestaurtinib_02572_R3,Plate:MR015",151 nM
same,potency estimated from few doses,"AURKB; compound concentrations:100 nM and 1000 nM (sheet 'Lestaurtinib' of Supplementary Table 1),run:Lestaurtinib_02577_R1,Plate:MR016",239 nM
same,potency estimated from few doses,"AURKB; compound concentrations:100 nM and 1000 nM (sheet 'Lestaurtinib' of Supplementary Table 1),run:Lestaurtinib_02584_R1,Plate:MR017",236 nM
same,potency estimated from few doses,"AURKB; compound concentrations:100 nM and 1000 nM (sheet 'Lestaurtinib' of Supplementary Table 1),run:Lestaurtinib_02584_R2,Plate:MR017",271 nM
same,potency estimated from few doses,"AURKB; compound concentrations:100 nM and 1000 nM (sheet 'Lestaurtinib' of Supplementary Table 1),run:Lestaurtinib_02584_R3,Plate:MR017",237 nM
same,potency estimated from few doses,"AURKB; compound concentrations:100 nM and 1000 nM (sheet 'Lestaurtinib' of Supplementary Table 1),run:Lestaurtinib_02601_R2,Plate:MR018",240 nM
same,potency estimated from few doses,"AURKB; compound concentrations:100 nM and 1000 nM (sheet 'Lestaurtinib' of Supplementary Table 1),run:Lestaurtinib_02606_R1,Plate:MR019",271 nM
same,potency estimated from few doses,"AURKB; compound concentrations:100 nM and 1000 nM (sheet 'Lestaurtinib' of Supplementary Table 1),run:Lestaurtinib_02624_R1,Plate:MR020",259 nM
same,potency estimated from few doses,"AURKB; compound concentrations:100 nM and 1000 nM (sheet 'Lestaurtinib' of Supplementary Table 1),run:Lestaurtinib_02624_R2,Plate:MR020",278 nM
same,potency estimated from few doses,"AURKB; compound concentrations:100 nM and 1000 nM (sheet 'Lestaurtinib' of Supplementary Table 1),run:Lestaurtinib_02624_R3,Plate:MR020",260 nM
same,potency estimated from few doses,"AURKB; compound concentrations:100 nM and 1000 nM (sheet 'Lestaurtinib' of Supplementary Table 1),run:Lestaurtinib_02724_R1,Plate:MR021",414 nM
same,potency estimated from few doses,"AURKB; compound concentrations:100 nM and 1000 nM (sheet 'Lestaurtinib' of Supplementary Table 1),run:Lestaurtinib_02724_R2,Plate:MR021",253 nM
same,potency estimated from few doses,"AURKB; compound concentrations:100 nM and 1000 nM (sheet 'Lestaurtinib' of Supplementary Table 1),run:Lestaurtinib_02724_R3,Plate:MR021",80.5 nM
same,potency estimated from few doses,"AURKB; compound concentrations:100 nM and 1000 nM (sheet 'Lestaurtinib' of Supplementary Table 1),run:Lestaurtinib_02741_R1,Plate:MR023",289 nM
same,potency estimated from few doses,"AURKB; compound concentrations:100 nM and 1000 nM (sheet 'Lestaurtinib' of Supplementary Table 1),run:Lestaurtinib_02741_R2,Plate:MR023",259 nM
same,potency estimated from few doses,"AURKB; compound concentrations:100 nM and 1000 nM (sheet 'Lestaurtinib' of Supplementary Table 1),run:Lestaurtinib_02748_R1,Plate:MR024",229 nM
same,potency estimated from few doses,"AURKB; compound concentrations:100 nM and 1000 nM (sheet 'Lestaurtinib' of Supplementary Table 1),run:Lestaurtinib_02748_R2,Plate:MR024",286 nM
same,potency estimated from few doses,"AURKB; compound concentrations:100 nM and 1000 nM (sheet 'Lestaurtinib' of Supplementary Table 1),run:Lestaurtinib_02752_R1,Plate:MR025",290 nM
same,potency estimated from few doses,"AURKB; compound concentrations:100 nM and 1000 nM (sheet 'Lestaurtinib' of Supplementary Table 1),run:Lestaurtinib_02765_R1,Plate:MR026",275 nM
same,potency estimated from few doses,"AURKB; compound concentrations:100 nM and 1000 nM (sheet 'Lestaurtinib' of Supplementary Table 1),run:Lestaurtinib_02765_R3,Plate:MR026",350 nM
same,potency estimated from few doses,"AURKB; compound concentrations:100 nM and 1000 nM (sheet 'Lestaurtinib' of Supplementary Table 1),run:Lestaurtinib_02766_R2,Plate:MR027",95.3 nM
same,potency estimated from few doses,"AURKB; compound concentrations:100 nM and 1000 nM (sheet 'Lestaurtinib' of Supplementary Table 1),run:Lestaurtinib_02768_R1,Plate:MR028",151 nM
same,potency estimated from few doses,"AURKB; compound concentrations:100 nM and 1000 nM (sheet 'Lestaurtinib' of Supplementary Table 1),run:Lestaurtinib_02768_R2,Plate:MR028",146 nM
same,potency estimated from few doses,"AURKB; compound concentrations:100 nM and 1000 nM (sheet 'Lestaurtinib' of Supplementary Table 1),run:Lestaurtinib_02768_R3,Plate:MR028",169 nM
same,potency estimated from few doses,"AURKB; compound concentrations:100 nM and 1000 nM (sheet 'Lestaurtinib' of Supplementary Table 1),run:Lestaurtinib_02795_R2,Plate:MR022",132 nM
same,potency estimated from few doses,"AURKB; compound concentrations:100 nM and 1000 nM (sheet 'Lestaurtinib' of Supplementary Table 1),run:Lestaurtinib_02795_R3,Plate:MR022",269 nM
same,potency estimated from few doses,"AURKB; compound concentrations:100 nM and 1000 nM (sheet 'Lestaurtinib' of Supplementary Table 1),run:Lestaurtinib_02802_R2,Plate:MR029",144 nM
same,potency estimated from few doses,"AURKB; compound concentrations:100 nM and 1000 nM (sheet 'Lestaurtinib' of Supplementary Table 1),run:Lestaurtinib_02802_R3,Plate:MR029",83.6 nM
same,potency estimated from few doses,"AURKB; compound concentrations:100 nM and 1000 nM (sheet 'Lestaurtinib' of Supplementary Table 1),run:Lestaurtinib_02896_R3,Plate:MR030",218 nM
same,potency estimated from few doses,"AURKB; compound concentrations:100 nM and 1000 nM (sheet 'Lestaurtinib' of Supplementary Table 1),run:Lestaurtinib_03172_R1,Plate:MR031",146 nM
same,potency estimated from few doses,"AURKB; compound concentrations:100 nM and 1000 nM (sheet 'Lestaurtinib' of Supplementary Table 1),run:Lestaurtinib_03172_R3,Plate:MR031",290 nM
same,potency estimated from few doses,"AURKB; compound concentrations:100 nM and 1000 nM (sheet 'Lestaurtinib' of Supplementary Table 1),run:Lestaurtinib_03252_R2,Plate:MR032",136 nM
same,potency estimated from few doses,"AURKB; compound concentrations:100 nM and 1000 nM (sheet 'Lestaurtinib' of Supplementary Table 1),run:Lestaurtinib_03260_R2,Plate:MR033",243 nM
same,potency estimated from few doses,"CDKL5; compound concentrations:100 nM and 1000 nM (sheet 'Lestaurtinib' of Supplementary Table 1),run:Lestaurtinib_02339_R1,Plate:MR001",72.5 nM
same,potency estimated from few doses,"CDKL5; compound concentrations:100 nM and 1000 nM (sheet 'Lestaurtinib' of Supplementary Table 1),run:Lestaurtinib_02339_R2,Plate:MR001",37.7 nM
same,potency estimated from few doses,"CDKL5; compound concentrations:100 nM and 1000 nM (sheet 'Lestaurtinib' of Supplementary Table 1),run:Lestaurtinib_02364_R1,Plate:MR002",5.84 nM
same,potency estimated from few doses,"CDKL5; compound concentrations:100 nM and 1000 nM (sheet 'Lestaurtinib' of Supplementary Table 1),run:Lestaurtinib_02364_R3,Plate:MR002",158 nM
same,potency estimated from few doses,"CDKL5; compound concentrations:100 nM and 1000 nM (sheet 'Lestaurtinib' of Supplementary Table 1),run:Lestaurtinib_02367_R2,Plate:MR003",373 nM
same,potency estimated from few doses,"CDKL5; compound concentrations:100 nM and 1000 nM (sheet 'Lestaurtinib' of Supplementary Table 1),run:Lestaurtinib_02367_R3,Plate:MR003",37.9 nM
same,potency estimated from few doses,"CDKL5; compound concentrations:100 nM and 1000 nM (sheet 'Lestaurtinib' of Supplementary Table 1),run:Lestaurtinib_02381_R1,Plate:MR004",135 nM
same,potency estimated from few doses,"CDKL5; compound concentrations:100 nM and 1000 nM (sheet 'Lestaurtinib' of Supplementary Table 1),run:Lestaurtinib_02381_R2,Plate:MR004",149 nM
same,potency estimated from few doses,"CDKL5; compound concentrations:100 nM and 1000 nM (sheet 'Lestaurtinib' of Supplementary Table 1),run:Lestaurtinib_02381_R3,Plate:MR004",269 nM
same,potency estimated from few doses,"CDKL5; compound concentrations:100 nM and 1000 nM (sheet 'Lestaurtinib' of Supplementary Table 1),run:Lestaurtinib_02407_R1,Plate:MR005",43.6 nM
same,potency estimated from few doses,"CDKL5; compound concentrations:100 nM and 1000 nM (sheet 'Lestaurtinib' of Supplementary Table 1),run:Lestaurtinib_02407_R2,Plate:MR005",167 nM
same,potency estimated from few doses,"CDKL5; compound concentrations:100 nM and 1000 nM (sheet 'Lestaurtinib' of Supplementary Table 1),run:Lestaurtinib_02437_R1,Plate:MR007",32 nM
same,potency estimated from few doses,"CDKL5; compound concentrations:100 nM and 1000 nM (sheet 'Lestaurtinib' of Supplementary Table 1),run:Lestaurtinib_02437_R2,Plate:MR007",113 nM
same,potency estimated from few doses,"CDKL5; compound concentrations:100 nM and 1000 nM (sheet 'Lestaurtinib' of Supplementary Table 1),run:Lestaurtinib_02437_R3,Plate:MR007",2.19 nM
same,potency estimated from few doses,"CDKL5; compound concentrations:100 nM and 1000 nM (sheet 'Lestaurtinib' of Supplementary Table 1),run:Lestaurtinib_02438_R1,Plate:MR008",8.7 nM
same,potency estimated from few doses,"CDKL5; compound concentrations:100 nM and 1000 nM (sheet 'Lestaurtinib' of Supplementary Table 1),run:Lestaurtinib_02438_R2,Plate:MR008",181 nM
same,potency estimated from few doses,CDKL5; [1],176 nM
same,potency estimated from few doses,CDKL5; [2],27.1 nM
same,potency estimated from few doses,"CDKL5; compound concentrations:100 nM and 1000 nM (sheet 'Lestaurtinib' of Supplementary Table 1),run:Lestaurtinib_02443_R3,Plate:MR009",41.7 nM
same,potency estimated from few doses,CDKL5; [3],70.4 nM
same,potency estimated from few doses,"CDKL5; compound concentrations:100 nM and 1000 nM (sheet 'Lestaurtinib' of Supplementary Table 1),run:Lestaurtinib_02473_R3,Plate:MR010",212 nM
same,potency estimated from few doses,"CDKL5; compound concentrations:100 nM and 1000 nM (sheet 'Lestaurtinib' of Supplementary Table 1),run:Lestaurtinib_02482_R1,Plate:MR011",33.6 nM
same,potency estimated from few doses,"CDKL5; compound concentrations:100 nM and 1000 nM (sheet 'Lestaurtinib' of Supplementary Table 1),run:Lestaurtinib_02482_R2,Plate:MR011",27.4 nM
same,potency estimated from few doses,CDKL5; [4],190 nM
same,potency estimated from few doses,CDKL5; [5],449 nM
same,potency estimated from few doses,"CDKL5; compound concentrations:100 nM and 1000 nM (sheet 'Lestaurtinib' of Supplementary Table 1),run:Lestaurtinib_02496_R1,Plate:MR013",14.9 nM
same,potency estimated from few doses,CDKL5; [6],298 nM
same,potency estimated from few doses,"CDKL5; compound concentrations:100 nM and 1000 nM (sheet 'Lestaurtinib' of Supplementary Table 1),run:Lestaurtinib_02566_R3,Plate:MR014",21.2 nM
same,potency estimated from few doses,CDKL5; [7],389 nM
